Active and inactive are the calls of the source. The calls were made as follows: active = hit-call score of the fitted dose curve at least 0.9, where 1 is the maximum; inactive = score below 0.9.

Consider 40 molecules from PubChem BioAssay (EPA / NIEHS).

Read-out in this assay: Tissue plasminogen activator (tPA), PLAT (gene 5327)
The experiment in a line: BSK_BE3C_tPA: BioMAP Diversity Plus: BE3C Assay for Tissue plasminogen activator (tPA) Biomarker Activity (AID 2283041).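 As to outcome: tPA level quantified by ELISA one day after compound addition.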 To be noted: primary human bronchial epithelial cells; actives raise or lower the signal. How it is done: BSK_BE3C is a cell-based, multiplexed-readout assay that uses bronchial epithelial cell, a human lung primary cell, with measurements taken at 24 hours after chemical dosing in a 96-well plate.BSK_BE3C_tPA is an assay component measured in the BSK_BE3C assay. It measures tPA antibody related to regulation of gene expression using ELISA technology.Data from the assay component BSK_BE3C_tPA was analyzed into 1 assay endpoint. This assay endpoint, BSK_BE3C_tPA, was analyzed with bidirectional fitting relative to DMSO as the negative control and baseline of activity. Using a type of binding reporter, gain or loss-of-signal activity can be used to understand changes in the signaling as they relate to the gene PLAT. Furthermore, this assay endpoint can be referred to as a primary readout, because this assay has produced multiple assay endpoints where this one serves a signaling function. To generalize the intended target to other relatable targets, this assay endpoint is annotated to the protease intended target family, where the subfamily is serine protease.
The levels of cell surface (or secreted, indicated by the prefix "s") biomarker endpoints were measured by ELISA. Overt cytotoxicity to cells in confluent adherent cultures (all systems other than the BT system) was assessed by measuring total protein levels using sulforhodamine B (SRB) staining in parallel cultures at the time of biomarker measurements, indicated as SRB endpoints. For proliferation assays for adherent cell types, individual cell types are cultured at sub-confluence and relative cell numbers quantified by SRB staining at time points optimized for each system (48 h: 3C and CASM3C systems; 72 h: BT and HDF3CGF systems; 96 h: SAg system). SRB was performed by staining cells with 0.1% SRB after fixation with 10% TCA and reading wells at 560 nm.Viability and proliferation of PBMC (T cells) was quantified by Alamar Blue reduction for the SAg and BT systems. For PBMC viability (referred to as PBMC Cytotoxicity within the assay endpoint names), cells were plated (75,000/well in a 96-well plate) and then chemical samples added for 1 h before addition of activators, SEB and TSST-1 (20 ng/mL final concentration each). Cells were incubated for 90 h. Then, Alamar Blue (20 uL/well) (Invitrogen, Cat DAL1100) was added for 6 h, and the plates were read with a fluorescence microplate reader at 546/580 nm (excitation/emission). For PBMC proliferation, cells were plated and activated as above but incubated for only 16 h prior to addition of Alamar Blue. Plates were read after 6 h.
Regarding `CCCC(=NOCC)C1=C(O)CC(CC(C)SCC)CC1=O` (stereo not given), the outcome was inactive.

For the molecule `CC(C)N1C(=O)N(c2ccccc2)CSC1=NC(C)(C)C`, the outcome was inactive.

Regarding `COCC(=O)N(c1c(C)cccc1C)C(C)C(=O)OC` (stereo not given), the outcome was inactive.

In the case of `COC(=O)c1c(C(F)F)nc(C(F)(F)F)c(C2=NCCS2)c1CC(C)C`, the result was inactive.

Turning to `CS(=O)(=O)c1cc(C(F)(F)F)ccc1C(=O)c1cnoc1C1CC1`, the result was inactive.

On to `CCOP(=S)(OCC)Oc1nc(Cl)n(C(C)C)n1`, for which the result was inactive.

Turning to `COC(=O)NS(=O)(=O)c1ccc(N)cc1`, the outcome was inactive.

With `Cn1c(-c2ccccc2)cc(-c2ccccc2)[n+]1C`, the result was inactive.

Take `CC1(C)CON(Cc2ccccc2Cl)C1=O`: the outcome was inactive.

`COCc1cnc(C2=NC(C)(C(C)C)C(=O)N2)c(C(=O)O)c1` (stereo not given): the outcome was inactive.

Take `CN=C=S`: the outcome was inactive.

As usually defined, the AC50 is the midpoint of the concentration-response curve, whichever way the signal moves. Turning to `CCCCOCN(C(=O)CCl)c1c(CC)cccc1CC`, the AC50 was 36.9 µM (active).

Take `CS(=O)(=O)c1ccc(C(=O)C2C(=O)CCCC2=O)c([N+](=O)[O-])c1`: the outcome was inactive.

For the molecule `CC(C)NC(=O)N1CC(=O)N(c2cc(Cl)cc(Cl)c2)C1=O`, the outcome was inactive.

As to `COP(=S)(OC)SCn1nnc2ccccc2c1=O`, the result was inactive.

`COC(=O)N(C(=O)N1CO[C@@]2(C(=O)OC)Cc3cc(Cl)ccc3C2=N1)c1ccc(OC(F)(F)F)cc1`: the outcome was inactive.

Take `CN/C(=N\[N+](=O)[O-])NCc1cnc(Cl)s1`: the result was inactive.

On to `CCOc1nc(F)cc2nc(S(=O)(=O)Nc3c(Cl)cccc3Cl)nn12`, for which the result was inactive.

For `CC(C)Oc1cccc(NC(=O)c2ccccc2C(F)(F)F)c1`, the result was inactive.

With `C=C(C)CN(CC)c1c([N+](=O)[O-])cc(C(F)(F)F)cc1[N+](=O)[O-]`, the outcome was inactive.

As to `Cc1cnc(C2=NC(C)(C(C)C)C(=O)N2)c(C(=O)O)c1` (stereo not given), the outcome was inactive.

`CCN(CC)c1nc(C)cc(OP(=S)(OC)OC)n1`: the outcome was inactive.

Take `CCCCC(C#N)(Cn1cncn1)c1ccc(Cl)cc1` (stereo not given): the outcome was inactive.

`Cc1nc(N(C)C)nc(OC(=O)N(C)C)c1C`: the outcome was inactive.

As for `COc1cc(Cl)c(OC)cc1Cl`, the outcome was inactive.

Take `CCNC(=O)NC(=O)C(C#N)=NOC`: the result was inactive.

As to `CCCCC(O)(Cn1cncn1)c1ccc(Cl)cc1Cl` (stereo not given), the outcome was inactive.

Consider `CCOP(=O)(OCC)Oc1nc(Cl)c(Cl)cc1Cl`, for which the outcome was inactive.

With `O=C1C2CC=CCC2C(=O)N1SC(Cl)(Cl)Cl` (stereo not given), the AC50 is 11.4 µM (active).

For `CC1(C)C(C(=O)OC(C#N)c2cccc(Oc3ccccc3)c2)C1(C)C` (stereo not given), the result was inactive.

Turning to `Nc1cnn(-c2ccccc2)c(=O)c1Cl`, the result was inactive.

In the case of `CNC(=O)N(C)c1nnc(C(C)(C)C)s1`, the outcome was inactive.

Turning to `CCOc1cc(C(C)(C)C)ccc1C1COC(c2c(F)cccc2F)=N1` (stereo not given), the concentration at half-maximal activity (AC50) was 22.1 µM (active).

As for `Cc1ccc(N=CN(C)C=Nc2ccc(C)cc2C)c(C)c1`, the outcome was inactive.

On to `O=C(O)c1c(Cl)ccc2cc(Cl)cnc12`, for which the outcome was inactive.

As to `O=C(Nc1ccccc1-c1ccc(Cl)cc1)c1cccnc1Cl`, the result was inactive.

`COCC(C)N(C(=O)CCl)c1c(C)csc1C` (stereo not given): the outcome was inactive.

In the case of `CCNP(=S)(OC)O/C(C)=C/C(=O)OC(C)C` (stereo not given), the outcome was inactive.

On to `Cc1c(COC(=O)[C@@H]2[C@H](/C=C(\Cl)C(F)(F)F)C2(C)C)cccc1-c1ccccc1`, for which the outcome was inactive.

For the molecule `OC(c1ccc(Cl)cc1)(c1ccc(Cl)cc1)C(Cl)(Cl)Cl`, the concentration at half-maximal activity (AC50) is 13.1 µM (active).
